# Counter-ions that a name gives are not always drawn.
# System: Danio rerio larvae Tg(actc1b:ZsGreen-LC3), 3 dpf
# Assay: LC3 puncta relative area vs vehicle, with NH4Cl (autophagic flux) (log2 fold change); higher = more autophagy
# Conditions: 10 µM; treatment time 16 h; NH4Cl: + 100 mM, 4 h
# Description: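 Transgenic Tg(actc1b:ZsGreen-map1lc3) zebrafish larvae (2 dpf) were treated for 16 h with Tocris library compounds at 10 µM (n = 12 larvae per compound). Skeletal-muscle LC3 puncta area relative to body area was measured by high-content confocal imaging before and after 4 h of 100 mM NH4Cl (autophagic flux), normalised to vehicle (DMSO), and reported as log2 fold change.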
row,Structure (SMILES),LC3 puncta (log2)
1,"Cc1cc(C)cc(C(=O)OC2C[C@H]3CC[C@@H](C2)N3C)c1 (stereo not given in full) [Tropanyl-3,5-dimethylbenzoate]",0.418
2,N=C(N)NN [Aminoguanidine hydrochloride],0.662
3,O=C(CCCN1CCC2(CC1)C(=O)N(Cc1cccc(F)c1)CN2c1ccccc1)c1ccc(F)cc1 [3'-Fluorobenzylspiperone maleate],1.38
4,CC(N)Cc1cnc[nH]1 (stereo not given),0.293
5,c1ccc(CCCN2CCN(CCOC(c3ccccc3)c3ccccc3)CC2)cc1,0.346
6,O=c1[nH]oc2c1CCNC2 [THIP hydrochloride],0.742
7,Cc1onc(O)c1C[C@H](N)C(=O)O,0.29
8,C=CCN1CC[C@]23c4c5ccc(O)c4O[C@H]2C(=O)CC[C@@]3(O)[C@H]1C5 [Naloxone hydrochloride],0.232
9,N[C@@H](Cn1oc(=O)[nH]c1=O)C(=O)O [L-Quisqualic acid],0.686
10,Oc1ccc2c3c1O[C@H]1c4[nH]c5ccccc5c4C[C@@]4(O)[C@@H](C2)N(CC2CC2)CC[C@]314 [Naltrindole hydrochloride],0.551
11,CN1C(=O)CCS(=O)(=O)C1c1ccc(Cl)cc1 (stereo not given) [Chlormezanone],0.287
12,"CC(=O)N1CC[N+](C)(C)CC1 [4-Acetyl-1,1-dimethylpiperazinium iodide]",0.151
13,c1ccc2nc(N3CCNCC3)ccc2c1 [Quipazine dimaleate],0.278
14,NCC(CS(=O)(=O)O)c1ccc(Cl)cc1 (stereo not given) [Saclofen],-0.0138
15,C(=C\c1ccccc1)/CN1CCN(CCOC(c2ccccc2)c2ccccc2)CC1,0.791
16,O=C(O)Cc1cccnc1C(=O)O [Homoquinolinic acid],0.499
17,CCC(Oc1ccc(Cl)cc1)C(=O)OC1C[C@H]2CC[C@@H](C1)N2C (stereo not given in full) [SM-21 maleate],0.294
18,O=C1NCN(c2ccccc2)C12CCN(CC1COc3ccccc3O1)CC2 (stereo not given) [Spiroxatrine],0.649
19,CCCN[C@@H]1CCc2c(OC)cccc2[C@@H]1C [(+)-AJ 76 hydrochloride],0.353
20,c1ccc2c(c1)OCC(C1=NCCN1)O2 (stereo not given) [Idazoxan hydrochloride],0.662

row,Structure (SMILES),LC3 puncta (log2)
1,CCCN(CCC)C1CCc2cccc(O)c2C1 (stereo not given) [8-Hydroxy-DPAT hydrobromide],0.325
2,COC(=O)[C@@H](N)CCCNC(=N)N[N+](=O)[O-] [L-NAME hydrochloride],0.657
3,C=CCN1C[C@H](C)N([C@H](c2ccc(C(=O)N(CC)CC)cc2)c2cccc(OC)c2)C[C@H]1C,0.846
4,CCCN(CCC)C1CCc2ccc(O)cc2C1 (stereo not given) [7-Hydroxy-DPAT hydrobromide],0.179
5,CC[N+](CC)(CCCNC1=CC(=O)C(NCCC[N+](CC)(CC)Cc2ccccc2)=CC1=O)Cc1ccccc1 [Benzoquinonium dibromide],0.386
6,Cn1cnc(CCN)c1 [N?-Methylhistamine dihydrochloride],0.559
7,NCCc1c[nH]c2ccc(C(N)=O)cc12 [5-Carboxamidotryptamine maleate],0.571
8,N[C@@]1(C(=O)O)CC[C@@H](C(=O)O)C1,0.292
9,Cc1nc(N)sc1CCN [Amthamine dihydrobromide],0.697
10,Cc1[nH]c2ccc(O)cc2c1CCN [2-Methyl-5-hydroxytryptamine hydrochloride],0.337
11,CCCCCCC[n+]1ccc(-c2cc[n+](CCCCCCC)cc2)cc1 [DHBP dibromide],0.343
12,S=C=Nc1cccc(C2(N3CCCCC3)CCCCC2)c1 [Metaphit],0.576
13,Cc1onc(O)c1CC(N)C(=O)O (racemic),0.2
14,CN1C[C@H](CNC(=O)OCc2ccccc2)C[C@@H]2c3cccc4c3c(cn4C)C[C@H]21 [Metergoline],0.408
15,CN(C(=O)Cc1ccccc1)C(CN1CCCC1)c1ccccc1 (stereo not given) [N-MPPP Hydrochloride],0.566
16,CO[C@]12C[C@@H](COC(=O)c3cncc(Br)c3)CN(C)[C@@H]1Cc1cn(C)c3cccc2c13 [Nicergoline],0.397
17,c1ccc(CCCCN2CCC(c3ccccc3)CC2)cc1 [4-PPBP maleate],0.486
18,C[C@H](N)Cc1cnc[nH]1,0.58
19,Clc1cccc(SC2CCNCC2)n1 [Anpirtoline hydrochloride],0.148
20,Fc1ccc(C(OCCN2CCN(C/C=C/c3ccccc3)CC2)c2ccc(F)cc2)cc1,0.995
